According to PubChem BioAssay (NCATS):
Results filed as inconclusive are left out. Unless noted, the call rests on the fitted dose curve; in most records, active means well fitted curve in either direction with a large enough effect (not every such curve was filed as active); inconclusive means small, poorly fitted or top-dose-only effect, or another doubt; inactive means flat fitted curve, though single readings scatter.

Tests used:
[1] = AP1 Signaling Pathway (AID 357); conditions: ME-180 AP-1-bla reporter, EGF-induced, beta-lactamase ratio, 5 h; at 17.2 µM (top of the series) unless noted;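 further: ME-180 reporter cells stimulated with EGF at its EC50 level; on the % scale 0 is the no-effect control and ±100 the full control effect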
How it was run: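 Read-out was the 460nm/530nm emission ratio (excitation 405nm) after CCF4 loading for 2.5 hours at room temperature. Cells carried an AP-1-driven beta-lactamase reporter, were stimulated with EC50 EGF plus compound for 5 hours, and AC50 values came from titrations.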

[2] = NFAT Signaling Pathway (AID 444); conditions: Jurkat NFAT-bla M1, carbachol, beta-lactamase ratio, 5 h; at 17.2 µM (top of the series) unless noted;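 further: carbachol stimulus at about its EC50 of 1 µM final; on the % scale 0 is the no-effect control and ±100 the full control effect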
How it was run: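 Jurkat cells carrying an NFAT-driven β-lactamase reporter and co-transfected muscarinic M1 receptor were treated with compound plus carbachol (1 uM final, an EC50 level) for 5 h at 37 °C. CCF4 loading followed for 1 h at RT; 460/530 nm ratio gave %activity.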

[3] = Stat Signaling Pathway (AID 446); conditions: ME-180 (cervical carcinoma) SIE beta-lactamase reporter, IL-6 stimulated, 5 h; at 17.2 µM (top of the series) unless noted;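 further: ME-180 cervical cancer cells given 40 pM IL-6 alongside compound; SIE-controlled beta-lactamase reporter measured as 460/530 nm FRET emission ratio; on the % scale 0 is the no-effect control and ±100 the full control effect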
How it was run: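 Normalization used AC90 stimulation (300 pM IL-6) and AC90 inhibition (125 nM pan-JAK inhibitor at 40 pM IL-6). The underlying signal is SIE-driven beta-lactamase in ME-180 cells after 5 h IL-6 exposure with compound.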

[4] = biological target: Glucocorticoid receptor (Homo sapiens) (UniProt P04150); assay: GR-GFP Redistribution (AID 450;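 active means compounds whose dose series gives a full or clear partial fitted curve of increased nuclear translocation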; further: potency means the concentration at half of the fitted maximal effect)
Chain of Glucocorticoid receptor (Homo sapiens) (P04150 whole entry, looked up): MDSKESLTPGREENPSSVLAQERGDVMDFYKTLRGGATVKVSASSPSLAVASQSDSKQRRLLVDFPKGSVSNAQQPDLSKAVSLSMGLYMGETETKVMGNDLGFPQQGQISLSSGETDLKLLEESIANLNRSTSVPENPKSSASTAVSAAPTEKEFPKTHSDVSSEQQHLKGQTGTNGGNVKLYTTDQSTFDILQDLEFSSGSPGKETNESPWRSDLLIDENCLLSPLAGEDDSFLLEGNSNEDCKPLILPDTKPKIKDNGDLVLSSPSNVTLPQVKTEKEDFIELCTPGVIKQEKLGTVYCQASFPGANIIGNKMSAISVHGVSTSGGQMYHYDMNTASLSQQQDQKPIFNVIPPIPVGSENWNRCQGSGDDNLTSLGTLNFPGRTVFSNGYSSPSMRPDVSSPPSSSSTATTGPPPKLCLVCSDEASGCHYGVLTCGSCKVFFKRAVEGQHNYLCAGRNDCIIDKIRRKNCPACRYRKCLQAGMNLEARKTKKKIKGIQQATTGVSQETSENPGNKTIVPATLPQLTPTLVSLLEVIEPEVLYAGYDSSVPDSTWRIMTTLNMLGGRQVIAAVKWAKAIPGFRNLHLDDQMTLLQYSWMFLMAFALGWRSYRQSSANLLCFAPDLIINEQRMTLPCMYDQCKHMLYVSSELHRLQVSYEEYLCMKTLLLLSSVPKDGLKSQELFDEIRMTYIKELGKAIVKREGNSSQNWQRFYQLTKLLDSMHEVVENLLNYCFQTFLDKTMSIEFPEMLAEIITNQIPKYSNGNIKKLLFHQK

CN=C1c2cc3c(Br)c(OC)ccc3n2CCN1C
inactive: activity change, negative = inhibition [1] 4.49% | activity change, negative = inhibition [2] -7.64% | activity, negative = inhibition [3] 6.11% | Potency [4] > 20.6 µM

O=C(C1=C(O)C(=O)N(c2ncccn2)C1c1cccc(Cl)c1)c1ccco1 (centres undefined)
inactive: activity change, negative = inhibition [1] -4.37% | activity change, negative = inhibition [2] 22.6% | activity, negative = inhibition [3] -6.45% | Potency [4] > 20.6 µM

Cn1c(CSc2ncn[nH]2)nc2ccccc21
inactive: activity change, negative = inhibition [1] -5.65% | activity change, negative = inhibition [2] 3.91% | activity, negative = inhibition [3] 20.6% | Potency [4] > 20.6 µM

C=CCn1c(=S)[nH]c2ccccc2c1=O
inactive: activity change, negative = inhibition [1] -3% | activity change, negative = inhibition [2] 10.1% | activity, negative = inhibition [3] 4.87% | Potency [4] > 20.6 µM

CC(C)C1Cc2c(C#N)c(N)n(C)c(=S)c2CO1 (centres undefined)
inactive: activity change, negative = inhibition [1] -4.25% | activity change, negative = inhibition [2] -23.6% | activity, negative = inhibition [3] 4.22% | Potency [4] > 20.6 µM

CCc1cccc(CC)c1N(COC)C(=O)Cn1nnc2ccccc21
inactive: activity change, negative = inhibition [1] -10.2% | activity change, negative = inhibition [2] 10% | activity, negative = inhibition [3] -3.83% | Potency [4] > 20.6 µM

Cc1cccc(-n2ncc3c(NCCN4CCOCC4)ncnc32)c1
inactive: activity change, negative = inhibition [1] 1.48% | activity change, negative = inhibition [2] 8.91% | activity, negative = inhibition [3] 4.97% | Potency [4] > 20.6 µM

COc1ccc(C2C(C#N)=C(N)Oc3n[nH]c(C)c32)cc1CSc1ccccn1 (centres undefined)
inactive: activity change, negative = inhibition [1] -15.2% | activity change, negative = inhibition [2] 13.4% | activity, negative = inhibition [3] -27.9% | Potency [4] > 20.6 µM

Cn1c(=O)n(CC(=O)Nc2ccccc2)c2ccccc21
inactive: activity change, negative = inhibition [1] -5.57% | activity change, negative = inhibition [2] -4.15% | activity, negative = inhibition [3] -7.48% | Potency [4] > 20.6 µM

COc1cccc(C2/C(=C(/O)c3cnn(-c4ccccc4)c3C)C(=O)C(=O)N2CCN(C)C)c1OC (centres undefined)
inactive: activity change, negative = inhibition [1] -4.08% | activity change, negative = inhibition [2] 5.52% | activity, negative = inhibition [3] 3.83% | Potency [4] > 20.6 µM

CC1(C)Cc2c(sc3ncn4nc(-c5ccco5)nc4c23)CO1
inactive: activity change, negative = inhibition [1] -5.24% | activity change, negative = inhibition [2] 8.04% | activity, negative = inhibition [3] -2.67% | Potency [4] > 20.6 µM

CCOc1cccc(-c2nnc3sc(-c4cccs4)nn23)c1
inactive: activity change, negative = inhibition [1] -12.6% | activity change, negative = inhibition [2] -10.8% | activity, negative = inhibition [3] 5.52% | Potency [4] > 20.6 µM

Cc1cc(C)c2nc(SCCC#N)nc(C)c2c1
inactive: activity change, negative = inhibition [1] -4.73% | activity change, negative = inhibition [2] 11.8% | activity, negative = inhibition [3] 6.57% | Potency [4] > 20.6 µM

Cc1nnc(N2CCOCC2)c2ccccc12
inactive: activity change, negative = inhibition [1] 5.51% | activity change, negative = inhibition [2] 6.76% | activity, negative = inhibition [3] 5.08% | Potency [4] > 20.6 µM

COc1ccc2c(c1)C1(C)CC(C)(C)N2C(=O)N1c1ccccc1 (centres undefined)
inactive: activity change, negative = inhibition [1] -24.6% | activity change, negative = inhibition [2] 24.8% | activity, negative = inhibition [3] -17.2% | Potency [4] > 20.6 µM

O=c1[nH]c2cnccc2n1-c1ccccc1
inactive: activity change, negative = inhibition [1] -12.9% | activity change, negative = inhibition [2] -4.82% | activity, negative = inhibition [3] 1.57% | Potency [4] > 20.6 µM

CCOc1cccc(-c2nnc3sc(-c4ccco4)nn23)c1
inactive: activity change, negative = inhibition [1] -1.16% | activity change, negative = inhibition [2] 18.2% | activity, negative = inhibition [3] -18.8% | Potency [4] > 20.6 µM

CN(C)c1nc2n(c(=S)n1)CCS2
inactive: activity change, negative = inhibition [1] 11.5% | activity change, negative = inhibition [2] 3.88% | activity, negative = inhibition [3] -7.31% | Potency [4] > 20.6 µM

CC(O)Cn1ccccc1=N (centres undefined)
inactive: activity change, negative = inhibition [1] -4.75% | activity change, negative = inhibition [2] 25.6% | activity, negative = inhibition [3] 3.45% | Potency [4] > 20.6 µM

CCN(CC)CCCN1C(=O)C(=O)/C(=C(/O)c2ccccc2)C1c1cc(OC)ccc1OC (centres undefined)
inactive: activity change, negative = inhibition [1] 3.34% | activity change, negative = inhibition [2] 7.04% | activity, negative = inhibition [3] 3.31% | Potency [4] > 20.6 µM

COc1ccccc1C(CC(=O)Nc1nccs1)c1ccco1 (centres undefined)
inactive: activity change, negative = inhibition [1] -11.9% | activity change, negative = inhibition [2] -20.1% | activity, negative = inhibition [3] -11.3% | Potency [4] > 20.6 µM

Nc1nnnn1CC(=O)OCc1cccc(Br)c1
inactive: activity change, negative = inhibition [1] -12.9% | activity change, negative = inhibition [2] 14.6% | activity, negative = inhibition [3] 12.3% | Potency [4] > 20.6 µM

CCN(CC)CCN1C(=O)C(O)=C(C(=O)c2ccco2)C1c1ccccn1 (centres undefined)
inactive: activity change, negative = inhibition [1] -3.97% | activity change, negative = inhibition [2] -0.0336% | activity, negative = inhibition [3] 3.83% | Potency [4] > 20.6 µM

CSc1nc(NC(C)=O)nc(C)c1Cl
inactive: activity change, negative = inhibition [1] 11.1% | activity change, negative = inhibition [2] -9.42% | activity, negative = inhibition [3] 3.48% | Potency [4] > 20.6 µM

CN(C)/C=C1\N=C(c2ccc(Cl)cc2Cl)OC1=O
inactive: activity change, negative = inhibition [1] -19.5% | activity change, negative = inhibition [2] -5.67% | activity, negative = inhibition [3] 3.89% | Potency [4] > 20.6 µM

CC(C)OC(=O)[C@H]1[C@H](c2ccc(Cl)cc2)[C@@](C#N)(C(N)=O)[C@@H]2C=CC(C(N)=O)=CN21
inactive: activity change, negative = inhibition [1] -13.7% | activity change, negative = inhibition [2] -5.51% | activity, negative = inhibition [3] -11.5% | Potency [4] > 20.6 µM
